Nrf2 inh = Nrf2 qHTS screen for inhibitors. Potency, µM (doses to about 46 µM), hits mostly inhibitors. actives 2.1% (n = 360,000). A549 ARE-Fluc reporter, luciferase luminescence, 18-24 h; also: nearly all actives have a fitted effect of over 60% in size
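A549 ARE_Fluc cells (5000/well, 5% FBS OPTI-MEM) pre-incubated 2 h, then treated with compounds 18-24 h at 37C/5% CO2 in concentration-response. CellTiter-Fluor viability read first; BugLite luciferase luminescence after 15 min at room temperature gives Nrf2 activity.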
HepG2 tox = qHTS for Inhibitors of TGF-b: Cytotox Counterscreen; actives 0.76% (n = 410,000); AID 588856, 2011; Potency, µM (titrated, usually from 46.1 µM), hits mostly cytotoxic; HepG2 CAGA-GFP viability, ATP luminescence, 18 h
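HepG2 CAGA-GFP cells (1000/well, DMEM with 1% FBS) received compound, then TGF-beta at 500 pg/mL final, and were incubated 18 hours at 37 degrees C. Viability was read by CellTiter-Glo luminescence. Media-only wells were set as complete cell-killing and DMSO as no toxicity.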
A549 tox = Nrf2 qHTS screen for inhibitors: counterscreen for cytotoxicity. A549 ARE-Fluc cells, CellTiter-Fluor viability, 18-24 h. AID 504648, 2011. Potency, µM (top dose mostly 46 µM), usual class: inhibitors. actives 0.16% (n = 390,000)
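A549 ARE-Fluc cells in 5% FBS OPTI-MEM, 5000 cells/well, rested 2 h then exposed to compounds in concentration-response for 18-24 h at 37 °C. Viability by CellTiter-Fluor fluorescence (Ex 405/Em 525) after 30 min; luciferase luminescence (BugLite, 15 min, RT) read afterwards.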
ATXN viability = Viability Counterscreen for Primary qHTS for Inhibitors of ATXN expression; S2 cells (HEK-293 line with an ATXN2-luciferase reporter) viability, CellTiter-Fluor protease fluorescence, 24 h; Potency, µM (top dose mostly 56.7 µM), actives largely listed as cytotoxic; actives 0.49% (n = 400,000); AID 651635, 2014; also: nearly all actives have a fitted effect of over 40% in size
ATXN2 expr inh = Primary qHTS for Inhibitors of ATXN expression; HEK-293 ATXN2-luciferase reporter, luminescence, 24 h; Potency, µM (doses to about 57 µM), hits mostly inhibitors; actives 0.72% (n = 360,000); also: nearly all actives have a fitted effect of over 55% in size
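qHTS (up to 57 uM final) was run with 24 h compound exposure of reporter cells at 37 °C. Each well was multiplexed: SteadyGlo luminescence measured ATXN2-luciferase expression after a fluorogenic Gly-Phe-AFC viability readout (25 uM final).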
TGFb inhibitor = qHTS for Inhibitors of TGF-b; actives 1.2% (n = 410,000); AID 588855, 2011; HepG2 CAGA-GFP TGF-b/SMAD3 reporter, GFP fluorescence, 18 h; TGF-beta stimulated, 500 pg/mL final; Potency, µM (top dose mostly 46.1 µM), usual class: inhibitors; also: nearly all actives have a fitted effect of over 65% in size
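First, reporter cells (HEPG2 CAGA-GFP) rested 2 h at 37 degrees C. Next, compounds were pinned in and TGF-beta added to 500 pg/mL final. After 18 h, GFP was imaged per cell and summed per well.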
Hits are given with their value; - = inactive; ? = inconclusive; . = no result shown; ! = repeats disagree; [ ] = another dose, or the depositor's remark. Hits are enriched below; roughly 3.8% of the tested compounds scored in any of these assays. Calls follow the shape of the dose curve; as a rule, active = well fitted curve in the direction sought with a large enough effect; inconclusive = small, poorly fitted or top-dose-only effect, or another doubt; inactive = no such curve, though single readings can be large; an effect the other way counts as inactive or inconclusive.

SMILES | Nrf2 inh | HepG2 tox | A549 tox | ATXN viability | ATXN2 expr inh | TGFb inhibitor
Cc1cccc(N=N/C(=C\O)C(=O)c2ccc(Br)cc2)c1 | - | - | - | . | - | 10µM
CC(C)(C)c1ccc(C(=O)NCCc2csc3nc(-c4ccccc4F)nn23)cc1 | . | - | - | ? | - | 18µM
COC(=O)c1ccc2c(=O)n(CCCCCC(=O)N3CCN(c4cccc(C)c4C)CC3)c(=O)[nH]c2c1 | . | - | - | . | . | 2.82µM
CCc1ccc(Nc2cc(C(=O)NCCCN3CCOCC3)c3ccccc3n2)cc1 | - | 7.08µM | ? | ? | - | -
N#Cc1nc(N)nc(N2CCCCC2)n1 | 18µM | - | - | . | . | ?
COc1ccc(Nc2cc(C(=O)NCCCN3CCN(c4ccccc4F)CC3)c3ccccc3n2)c(OC)c1 | - | - | ? | . | . | 11µM
Cc1ccc(S(=O)(=O)c2cc3cc(Br)ccc3oc2=O)cc1 | ? | - | - | . | ? | -
c1ccc(-c2noc(-c3ccc4c(c3)OCO4)n2)nc1 | ? | 1.6µM | - | - | ? | -
CSCCC(NC(=O)COc1ccccc1)C(=O)N(C)Cc1ccc(Cl)cc1Cl (stereo unspecified) | - | - | - | . | . | ?
CCn1ccc2c(OCC(=O)Nc3ccc(C)c(Cl)c3)cccc2c1=O | . | - | - | . | ? | 7.1µM
Cc1ccc(NC(=O)c2ccc(Cl)c(S(=O)(=O)N3CCCCC3)c2)nc1 | 20.6µM | - | - | - | - | -
Cc1nc2ccccc2nc1OCc1cccc(Cl)c1 | - | - | - | - | - | 11µM
Oc1ccc(CNc2ccc(F)cc2F)c2cccnc12 | 10µM | . | - | . | . | .
CC(C(=O)Nc1ccc(C(F)(F)F)cc1)N(C)CC(=O)N1CCN(Cc2ccccc2)CC1 (stereo unspecified) | - | - | - | - | - | ?
Oc1ccccc1-c1nc2cnccn2c1Nc1ccc(Cl)cc1 | -[9.27 µM] | - | - | ? | ? | 6.3µM
CNc1ncnc2c1ncn2[C@@H]1O[C@H](CO)[C@@H](O)[C@H]1O | - | - | - | - | - | ?
CCOC(=O)C(=CNc1cc(Cl)c(-c2ccco2)c(Cl)c1)C(=O)OCC | - | - | - | - | . | -
CCC(=O)OCC(=O)[C@@]1(OC(=O)CC)[C@@H](C)C[C@H]2[C@@H]3CCC4=CC(=O)C=C[C@]4(C)[C@@]3(Cl)[C@@H](O)C[C@@]21C | 0.0058µM | - | - | ? | - | -
COCCCNc1nc2c(c(=O)n(C)c(=O)n2C)n1Cc1ccccc1 | ? | - | - | - | - | -
CS(=O)(=O)c1ccc(Cl)c(NC(=O)C2CCCCN2S(=O)(=O)c2ccccc2)c1 (stereo unspecified) | - | - | - | - | - | -
